Test [1] can be described thus: TOX21_TRB_BLA_Antagonist_Followup_viability: Viability Assessment in the Tox21 Thyroid Hormone Receptor beta Antagonism Beta-lactamase (BLA) Follow-Up Assay (AID 2283961). The method, boiled down:
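Cytotoxicity is measured in parallel with the antagonist-mode TRβ beta-lactamase screen, using ATP-coupled luciferase luminescence. Engineered HEK293T cells are treated for 18 h with 11-point compound series in triplicate.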

The target in the next test is THRB (gene 7068) (UniProt P10828). Kind of test: TOX21_TRB_COA_Antagonist_Followup_ratio: Tox21 Thyroid Hormone Receptor beta Antagonism through Coactivator Recruitment Follow-Up Assay, Ratio (AID 2283967). The method, boiled down: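 Cell-free TR-FRET coactivator recruitment with GST-tagged TRβ LBD (5.0 nM) and fluorescein-labeled SRC-2 peptide (200 nM) detected by terbium anti-GST antibody (2 nM). The 520:495 nm emission ratio was normalized to DMSO (0%) and T3 (100%).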
Sequence of THRB (gene 7068) (P10828 whole entry, looked up, the tested form may be a part): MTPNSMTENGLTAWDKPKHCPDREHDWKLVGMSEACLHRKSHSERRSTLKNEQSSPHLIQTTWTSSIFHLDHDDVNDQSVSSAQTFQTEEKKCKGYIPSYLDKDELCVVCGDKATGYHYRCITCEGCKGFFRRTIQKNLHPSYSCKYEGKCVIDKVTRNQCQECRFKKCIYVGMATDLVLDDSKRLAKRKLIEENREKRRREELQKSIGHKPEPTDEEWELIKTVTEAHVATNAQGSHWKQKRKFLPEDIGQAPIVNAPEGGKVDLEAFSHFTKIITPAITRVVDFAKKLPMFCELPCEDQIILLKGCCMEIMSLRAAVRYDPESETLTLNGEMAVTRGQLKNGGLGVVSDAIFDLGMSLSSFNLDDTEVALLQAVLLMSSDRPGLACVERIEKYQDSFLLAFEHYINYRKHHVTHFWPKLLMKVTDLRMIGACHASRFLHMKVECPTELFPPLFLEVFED

A short description of test [2]: TOX21_TR_RXR_BLA_Antagonist_Followup_viability: Viability Assessment in the Tox21 Thyroid Hormone Receptor beta Retinoid X Receptor alpha (RXRa) Antagonism Beta-lactamase (BLA) Follow-Up Assay (AID 2283979). The procedure, abridged: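 RXRa-UAS-bla HEK293T cells seeded 2,500/well in phenol red-free DMEM with 2% charcoal-stripped FBS, attached 5 h, then exposed to compounds at 11 concentrations in triplicate for 16 h at 37C/5% CO2. Viability read by CellTiter-Glo ATP luminescence; bidirectional fit versus DMSO.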

Test [3] addresses guinea pig Leukotriene D4 Receptor (LTD4), CYSLTR1 (gene 100135514) (UniProt Q2NNR5). Put plainly: NVS_GPCR_gLTD4: NovaScreen (NVS) G Protein-Coupled Receptor Assay for guinea pig Leukotriene D4 Receptor (LTD4) (AID 2283248). The procedure, abridged: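 Radioligand displacement on guinea pig lung membranes, 1 h incubation, filtration and scintillation counting; DMSO as negative control. Duplicate 25 uM primary screen, then singleton concentration-response up to 50 uM.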

For test [4], the target named is human Neurokinin, NK2 Receptor, TACR2 (gene 6865) (UniProt P21452). Kind of test: NVS_GPCR_hNK2: NovaScreen (NVS) G Protein-Coupled Receptor Assay for human Neurokinin, NK2 Receptor (AID 2283278).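 Note: actives reduce bound radioligand signal relative to DMSO baseline.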 The method, boiled down:
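Radioligand binding on membranes from CHO cells expressing receptor, filter-based scintillation read 4 h after dosing. Initial duplicate screen at 25 uM, actives in concentration series; loss of signal versus DMSO.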

Test [5] concerns the target human Opioid Receptor Mu (Opiate Mu), OPRM1 (gene 4988) (UniProt P35372). Kind of test: NVS_GPCR_hOpiate_mu: NovaScreen (NVS) G Protein-Coupled Receptor Assay for human Opioid Receptor Mu (Opiate Mu) (AID 2283290).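 Note: hits lower bound tracer signal versus DMSO meaning displacement of the ligand.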 The procedure, abridged:
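Radioligand displacement binding on membranes from CHO cells expressing the receptor, 2.5 h after dosing, filter-based scintillation counting; loss of signal vs DMSO baseline. Screened in duplicate at 25 uM, actives then run in concentration series.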

Test [6] in a line: CCTE_Mundy_HCI_hNP1_Pro_ResponderAvgInten: CCTE's Proliferation Assay in human neuroprogenitor cells, Mundy Lab (AID 2284224).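 Note: human neural progenitor cells hNP1 derived from WA09 embryonic stem cells.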 The procedure, abridged: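 Human neuroprogenitors (hNP1, WA09 lineage) receive test chemical after 40 to 44 hours of attachment. A four-hour BrdU pulse begins twenty hours later, followed by fixation and high content imaging; signal is referenced to DMSO controls.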

The target of test [7] is human Caspase 5 (CASP5), CASP5 (gene 838) (UniProt P51878). Kind of test: NVS_ENZ_hCASP5: NovaScreen (NVS) Enzymatic Assay for human Caspase 5 (CASP5) (AID 2283137). On the procedure: NVS_ENZ_hCASP5 is a biochemical, single-readout assay that uses extracted gene-proteins from E. coli in a cell-free assay. Measurements were taken 2 hours after chemical dosing in a 96-well plate.NVS_ENZ_hCASP5 is one of one assay component(s) measured or calculated from the NVS_ENZ_hCASP5 assay. It is designed to make measurements of enzyme activity, a form of enzyme reporter, as detected with fluorescence intensity signals by Fluorescence technology.Data from the assay component NVS_ENZ_hCASP5 was analyzed into 1 assay endpoint. This assay endpoint, NVS_ENZ_hCASP5, was analyzed in the positive analysis fitting direction relative to DMSO as the negative control and baseline of activity. Using a type of enzyme reporter, loss-of-signal activity can be used to understand changes in the enzymatic activity as they relate to the gene CASP5. Furthermore, this assay endpoint can be referred to as a primary readout, because this assay has produced multiple assay endpoints where this one serves a enzymatic activity function. To generalize the intended target to other relatable targets, this assay endpoint is annotated to the protease intended target family, where the subfamily is cysteine protease. […]
Sequence of human Caspase 5 (CASP5), CASP5 (gene 838) (P51878 whole entry, looked up): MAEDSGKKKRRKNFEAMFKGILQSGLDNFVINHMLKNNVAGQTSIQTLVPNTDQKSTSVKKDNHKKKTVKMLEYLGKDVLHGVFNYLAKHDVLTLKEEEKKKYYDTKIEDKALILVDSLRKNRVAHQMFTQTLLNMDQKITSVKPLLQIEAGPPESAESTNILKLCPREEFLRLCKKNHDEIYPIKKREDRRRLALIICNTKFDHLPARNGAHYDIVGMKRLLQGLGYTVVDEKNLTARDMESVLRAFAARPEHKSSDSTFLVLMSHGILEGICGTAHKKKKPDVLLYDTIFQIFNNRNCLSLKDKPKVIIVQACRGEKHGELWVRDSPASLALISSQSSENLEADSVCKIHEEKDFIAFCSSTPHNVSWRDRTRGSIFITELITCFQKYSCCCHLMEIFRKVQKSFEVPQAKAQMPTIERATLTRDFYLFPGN

A short description of test [8]: CCTE_Mundy_HCI_Cortical_NOG_NeuronCount: CCTE's Neurite Outgrowth Assay in rat cortical cells for Neuron Count, Mundy Lab (AID 2284236).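 Note: neurons counted by imaging betaIII-tubulin and Hoechst stained cortical cells; cells exposed to compound for about 48 hours before fixation.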 The procedure, abridged:
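Read-out: neuron number by high-content imaging of betaIII-tubulin (Alexa Fluor-488) and Hoechst-labelled rat primary cortical cells.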

Records with an inconclusive call do not appear. Calls of active or inactive are those of the source. Rule for the calls: active = hit-call score of the fitted dose curve at least 0.9, where 1 is the maximum; inconclusive = response in the unintended direction; inactive = score below 0.9.

Drawing on PubChem BioAssay (EPA / NIEHS), this text covers outcome and AC50 for four compounds.

Sequence of guinea pig Leukotriene D4 Receptor (LTD4), CYSLTR1 (gene 100135514) (Q2NNR5 whole entry, looked up): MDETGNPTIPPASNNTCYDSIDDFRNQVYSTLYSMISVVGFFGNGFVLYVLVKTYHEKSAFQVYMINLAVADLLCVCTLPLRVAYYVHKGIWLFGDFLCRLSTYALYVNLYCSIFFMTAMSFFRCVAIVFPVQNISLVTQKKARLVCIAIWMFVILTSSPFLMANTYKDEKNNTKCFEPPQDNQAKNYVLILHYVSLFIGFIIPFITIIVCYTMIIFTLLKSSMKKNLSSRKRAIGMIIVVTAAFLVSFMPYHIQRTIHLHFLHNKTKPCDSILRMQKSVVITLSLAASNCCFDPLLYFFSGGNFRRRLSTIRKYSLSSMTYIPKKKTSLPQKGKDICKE
Sequence of human Neurokinin, NK2 Receptor, TACR2 (gene 6865) (P21452 whole entry, looked up): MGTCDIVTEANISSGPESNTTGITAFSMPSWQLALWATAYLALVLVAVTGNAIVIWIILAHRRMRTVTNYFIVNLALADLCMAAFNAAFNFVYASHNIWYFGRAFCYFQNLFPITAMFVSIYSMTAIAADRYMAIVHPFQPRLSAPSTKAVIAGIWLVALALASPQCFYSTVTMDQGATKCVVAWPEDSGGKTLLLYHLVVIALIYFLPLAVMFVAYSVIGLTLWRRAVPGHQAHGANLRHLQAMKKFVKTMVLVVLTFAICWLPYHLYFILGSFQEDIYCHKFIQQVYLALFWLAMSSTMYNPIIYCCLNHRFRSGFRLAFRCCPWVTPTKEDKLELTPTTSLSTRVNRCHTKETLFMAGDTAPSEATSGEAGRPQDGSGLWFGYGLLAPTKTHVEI
Sequence of human Opioid Receptor Mu (Opiate Mu), OPRM1 (gene 4988) (P35372 whole entry, looked up): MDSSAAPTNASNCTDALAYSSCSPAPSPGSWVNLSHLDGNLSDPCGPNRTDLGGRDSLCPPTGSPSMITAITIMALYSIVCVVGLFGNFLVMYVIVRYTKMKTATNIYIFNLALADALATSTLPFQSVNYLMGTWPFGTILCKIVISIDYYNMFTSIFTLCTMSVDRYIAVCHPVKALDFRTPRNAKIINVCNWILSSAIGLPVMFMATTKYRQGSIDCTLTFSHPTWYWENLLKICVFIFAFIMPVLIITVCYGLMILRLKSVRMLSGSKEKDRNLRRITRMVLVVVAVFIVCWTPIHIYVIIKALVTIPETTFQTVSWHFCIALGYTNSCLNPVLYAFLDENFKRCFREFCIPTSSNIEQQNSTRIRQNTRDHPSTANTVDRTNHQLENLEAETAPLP

In the case of `CC(C)n1c(/C=C/[C@@H](O)C[C@@H](O)CC(=O)O)c(-c2ccc(F)cc2)c2ccccc21`, the result (in test [1]; with THRB (gene 7068); in [2]) was inactive.
For orientation: AC50 means the concentration giving half of the maximal activity seen. On to `CCCCCCCCCCCCCCCCCC[N+](C)(C)C`, for which the compound was classed as inactive in test [3]. Further, the AC50 was 4.53 µM (active) in test [4] and 3.4 µM (active) in test [5].
As for `NC(N)=Nc1nc(CSCCC(N)=NS(N)(=O)=O)cs1`, the outcome in test [6] was inactive.
Turning to `CC1(C)S[C@@H]2[C@H](NC(=O)[C@H](N)c3ccccc3)C(=O)N2[C@H]1C(=O)O`, in test [7], the AC50 was 1.88 µM (active). For the same compound, the compound was classed as inactive in test [8].
